Source: PubChem BioAssay (National Center for Advancing Translational Sciences (NCATS))
HT1080 IDH1KD tx – qHTS for induction of synthetic lethality in tumor cells producing 2HG: qHTS for the HT-1080-IDH1KD cell line | HT-1080 IDH1 knockdown viability, ATP luminescence, 48 h | Potency, µM (highest dose often 46.1 µM), hits mostly cytotoxic | 360,000 tested, 2% active
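CellTiter-Glo luminescence after 48 h compound exposure at 37 degrees C of IDH1-knockdown HT-1080 cells in 5% FBS RPMI. %Activity scaled between DMSO wells and cell-free media wells, with curves fitted and assigned curve classes.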
DT40 TDP1 no CPT – qHTS for Inhibitors of human tyrosyl-DNA phosphodiesterase 1 (TDP1): qHTS in cells in absence of CPT | 420,000 tested, 15% active | DT40 Tdp1-/- hTDP1 cells, no CPT, ATP luminescence, 48 h | AID 686978, 2013 | Potency, µM (highest dose often 46.2 µM), actives largely listed as inhibitors; further: nearly all actives have a fitted effect of over 55% in size
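Compound effects on proliferation are scored in DT40 Tdp1-/-;hTDP1 cells in the absence of CPT. ATP levels (CellTiter-Glo luminescence) are recorded after a ≥48 hr, 37 °C incubation.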
IL-1B inflam inh – qHTS for Inhibitors of Inflammasome Signaling: IL-1-beta AlphaLISA Primary Screen | THP-1 LPS/ATP IL-1B secretion, AlphaLISA, 16 h; hits give low values | activity change, % at 57.5 µM | 360,000 tested, 4.7% active | AID 743279, 2014; in the data active means activity change below about -50%; inconclusive means mostly about -30% to -49%
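Secreted IL-1B measured by AlphaLISA bead assay after 16 h compound exposure of THP-1 cells; compounds (final up to 57.5 uM) added 1 h before LPS (250 ng/mL) and ATP (1.25 mM) stimulation; lower signal means less secretion.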
DT40 TDP1 CPT – qHTS for Inhibitors of human tyrosyl-DNA phosphodiesterase 1 (TDP1): qHTS in cells in presence of CPT; chicken DT40 Tdp1-/-;hTDP1 cells + 20 nM CPT, ATP luminescence, 48 h; Potency, µM (doses to about 46.2 µM), hits mostly inhibitors; 420,000 tested, 12% active; AID 686979, 2013; further: nearly all actives have a fitted effect of over 55% in size
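Chicken DT40 Tdp1-/- cells complemented with human TDP1, 400 cells/well, exposed to compounds plus 20 nM camptothecin for at least 48 h at 37 C; viability read as ATP content by CellTiter-Glo luminescence.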
HT1080-NT tox – qHTS for induction of synthetic lethality in tumor cells producing 2HG: qHTS for the HT-1080-NT fibrosarcoma cell line | Potency, µM (titrated, usually from 46.1 µM), usual class: cytotoxic | AID 686970, 2013 | HT-1080-NT fibrosarcoma viability, CellTiter-Glo ATP luminescence, 48 h | 360,000 tested, 1.6% active;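 further: NT is the 2HG producing partner of a matched IDH1 knockdown line; nearly all actives have a fitted effect of over 55% in size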
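750 cells/well, RPMI + 5% FBS; 2 h settle, compound pin-transfer, 48 h at 37 degrees C. CellTiter-Glo 10 min RT, luminescence. Normalized to DMSO and media-only wells.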
Of the large screens only hits and unclear results are named; the others gave an inactive call; ! = not confirmed by another sample. This is a sample that favours compounds with a hit; in the whole collection about 19% have one here. Unless noted, the call rests on the fitted dose curve; in most records, active means well fitted curve in the direction sought with a large enough effect; inconclusive means small, poorly fitted or top-dose-only effect, or another doubt; inactive means no such curve, though single readings can be large; an effect the other way counts as inactive or inconclusive.

O=C(NCc1ccccc1)c1cccc(COc2cc(Cl)ccc2Cl)c1	DT40 TDP1 no CPT inconclusive
COc1ccc(C(=O)OCC(=O)Nc2sccc2C(N)=O)cc1[N+](=O)[O-]	HT1080 IDH1KD tx inconclusive
CC(=O)N1CCc2ccc(S(=O)(=O)N3CCc4ccccc43)cc21	DT40 TDP1 no CPT 5.17µM, DT40 TDP1 CPT 20.6µM
CCc1ccc(-c2nc(CS(=O)CC(=O)NCCc3ccc(C)cc3)c(C)o2)cc1 (stereo unspecified)	DT40 TDP1 no CPT inconclusive, DT40 TDP1 CPT 23.1µM (no result: HT1080 IDH1KD tx, IL-1B inflam inh, HT1080-NT tox)
CO/N=C/c1ccc(N2CCN(C(=O)c3cccc(C(F)(F)F)c3)CC2)c([N+](=O)[O-])c1	HT1080 IDH1KD tx inconclusive, DT40 TDP1 no CPT 21µM, DT40 TDP1 CPT 15µM
CCOc1ccccc1NC(=O)CN(c1cc(C)cc(C)c1)S(=O)(=O)c1c(C)nn(C)c1C	DT40 TDP1 no CPT 21µM, DT40 TDP1 CPT 21µM (no result: HT1080 IDH1KD tx, IL-1B inflam inh, HT1080-NT tox)
CCOc1ccc(C(=O)CC(C(=O)O)N2CCCCC2)cc1 (stereo unspecified)	HT1080 IDH1KD tx inconclusive, DT40 TDP1 no CPT inconclusive, IL-1B inflam inh -57, DT40 TDP1 CPT 13µM, HT1080-NT tox inconclusive
O=c1c2c([nH]c3ccccc13)C(=C1CCCC1)CC2	DT40 TDP1 no CPT 21µM, DT40 TDP1 CPT 23µM
COc1cccc(N2CCN(c3nc4ccc(C(=O)c5ccccc5)cc4n4c(C)nnc34)CC2)c1	DT40 TDP1 no CPT 16µM, DT40 TDP1 CPT inconclusive (no result: HT1080 IDH1KD tx, IL-1B inflam inh, HT1080-NT tox)
O=C(O)COCCN1CCN(C(c2ccccc2)c2ccc(Cl)cc2)CC1 (stereo unspecified)	DT40 TDP1 no CPT 15µM!, DT40 TDP1 CPT inconclusive
COc1ccc(/C=C/C(=O)O/N=C(\N)c2ccccc2)cc1OC	none
C[C@H]1CN=C(N(C)C)N1CC1CCCC1	none
C[C@@]12C(=O)N(CC3CCCO3)CC(=O)N1[C@@H]1c3ccccc3OC[C@@H]1[C@@H]2c1ccccc1 (stereo partly specified)	none
CC(C)C1C(=O)N(Cc2cn(CC3CCCCC3)nn2)CCS(=O)(=O)N1Cc1ccc(-c2cccc(CO)c2)cc1 (stereo unspecified)	HT1080 IDH1KD tx inconclusive, DT40 TDP1 no CPT 8.2µM, IL-1B inflam inh inconclusive, DT40 TDP1 CPT 18.4µM, HT1080-NT tox inconclusive
CCCn1cnc2c(SCc3ccccc3Cl)nc(N)nc21	HT1080 IDH1KD tx inconclusive, DT40 TDP1 no CPT inconclusive, IL-1B inflam inh inconclusive, DT40 TDP1 CPT inconclusive
COc1ccccc1N1CCN(C(CNC(=O)c2ccco2)c2cccnc2)CC1 (stereo unspecified)	DT40 TDP1 no CPT inconclusive, DT40 TDP1 CPT inconclusive
CCOC(=O)N1CCC(NC(=O)c2cc3cc4cc(OC)ccc4nc3o2)CC1	DT40 TDP1 no CPT 20.6µM, IL-1B inflam inh inconclusive, DT40 TDP1 CPT inconclusive
CCOCCCNc1ncnc2onc(C)c12	DT40 TDP1 no CPT inconclusive (no result: HT1080 IDH1KD tx, IL-1B inflam inh, HT1080-NT tox)
CCOC(=O)c1ccc(S(=O)(=O)N2CCN(CCC#N)CC2)cc1	none
Cc1cccc2cc(/C=C3\N=C(c4ccccc4)OC3=O)c(N3CCOCC3)nc12	DT40 TDP1 no CPT 23µM, DT40 TDP1 CPT inconclusive
COc1ccc(OC)c(N(CC(=O)Nc2cccnc2)S(=O)(=O)c2ccc(C)cc2)c1	HT1080 IDH1KD tx inconclusive, DT40 TDP1 no CPT inconclusive, DT40 TDP1 CPT 16.4µM, HT1080-NT tox inconclusive
CCCCCN(C(=O)CN1CCC(Cc2ccccc2)CC1)c1c(N)n(CCCC)c(=O)[nH]c1=O	DT40 TDP1 no CPT inconclusive, IL-1B inflam inh -78.1
CCn1c2ccc(F)cc2c2nnc(SCCN3CCCCC3)nc21	DT40 TDP1 no CPT 16µM!, IL-1B inflam inh inconclusive, DT40 TDP1 CPT inconclusive
O=C(NCC(=O)N1CCCCCC1)c1ccc(OC(F)F)cc1	none
CN(c1ccccc1)S(=O)(=O)c1ccc(Cl)c(C(=O)Nc2ccc(N3CCOCC3)cc2)c1	HT1080 IDH1KD tx inconclusive, DT40 TDP1 no CPT 1.6µM, DT40 TDP1 CPT 3.3µM, HT1080-NT tox inconclusive
CCS(=O)(=O)N1CCCC(C(=O)NCCc2ccccc2)C1 (stereo unspecified)	none
CCOC(=O)CSc1ccc2nnc(CCNS(=O)(=O)c3ccccc3)n2n1	none
CC(CCN1C(Nc2ccccc2)=NC[C@@H]1Cc1ccccc1)c1ccccc1 (stereo partly specified)	DT40 TDP1 no CPT 18µM, DT40 TDP1 CPT inconclusive
CCN1C(=O)c2cccc3c(NC(=O)c4cccc(N5C(=O)CCC5=O)c4)ccc1c23	none
COc1ccc(N(Cc2cc3cc(OC)ccc3[nH]c2=O)C(=O)c2cccnc2)cc1	DT40 TDP1 no CPT 23µM, DT40 TDP1 CPT 16µM
CCOC(=O)CC(=O)CSc1ncnc2c1nnn2-c1ccc(OC)cc1	none
COc1ccc(Cn2c(O)c(/C=N/NC(=O)c3cccnc3)c3ccccc3c2=O)cc1	HT1080 IDH1KD tx 21µM, DT40 TDP1 no CPT 23µM, DT40 TDP1 CPT 15µM, HT1080-NT tox inconclusive
Clc1cccc(-c2nnc(-c3ccno3)o2)c1	none
CCOC(=O)c1ccc(NC(=O)CN(c2ccc(C)cc2)S(=O)(=O)c2c(C)nn(C)c2C)cc1	HT1080 IDH1KD tx inconclusive, DT40 TDP1 no CPT inconclusive, DT40 TDP1 CPT 23µM, HT1080-NT tox inconclusive
Cc1ccccc1-n1c(N)c(C(=O)Nc2ccc(F)cc2)sc1=S	DT40 TDP1 no CPT inconclusive
CN(C)S(=O)(=O)c1ccc(S(=O)(=O)N2CCCC(C(=O)NC3CCCC3)C2)cc1 (stereo unspecified)	DT40 TDP1 no CPT 2.9µM, DT40 TDP1 CPT inconclusive
Cn1nnc2c(NCc3ccco3)ncnc21	none (no result: HT1080 IDH1KD tx, IL-1B inflam inh, HT1080-NT tox)
COc1cc(NC(=O)c2ccc3c(c2)OCCO3)ccc1NC(=O)c1ccccc1Cl	IL-1B inflam inh -53, DT40 TDP1 CPT inconclusive
COc1ccc(CN(CC(=O)NCc2ccc(F)cc2)C(=O)CCC(=O)Nc2ccccn2)cc1	DT40 TDP1 no CPT inconclusive
COc1cccc(CNc2nc3cc(-c4ccc(OC)c(OC)c4)sc3c(=O)n2C)c1	none
O=C(CN1CCN(c2ncc(C(F)(F)F)cc2Cl)CC1)N1CCN(c2ncc(C(F)(F)F)cc2Cl)CC1	DT40 TDP1 no CPT 15.8µM, DT40 TDP1 CPT 17.8µM
